From PubChem BioAssay come the findings set out here.

Calls of active or inactive are those of the source.

Experiment [1] relates to Human papillomavirus type 1a protein E7 (residues 44-93). Briefly: small molecules binding HPV E7 44-93 – biochemical, small-molecule microarray, residues 44-93, 635 nm fluorescence, primary screen (AID 1108).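 Further: E7 fragment applied at 1 µg/mL in TBST for 1 h at 4 C; score combines spot fluorescence with its signal to noise ratio.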 As to conditions: fluorescence 635 nm, higher = more signal.
Experiment [2] is described as follows: hepatitis C replication reporter changes, two-sided – Huh7 cells, luciferase reporter, HCV replication inhibitor project, primary screen (AID 1109).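 Further: huh7 hepatoma cells harbouring a luciferase neomycin HCV replicon reporter; luciferase luminescence as measure of HCV replicon replication; test concentration not given here.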 Conditions: Huh7 HCV replicon luciferase reporter, 48 h; higher = more signal. For orientation: A reporter such as luciferase makes a cellular process visible.
The target of experiment [3] is Left-right determination factor 2 (Homo sapiens) (UniProt O00292). Briefly: small molecules binding LEFTY2 protein – biochemical, small-molecule microarray, 635 nm fluorescence scan, primary screen (AID 1110). As to conditions: higher = more signal.
The target of experiment [4] is Calmodulin-1 (Homo sapiens) (UniProt P0DP23). Briefly: small molecules binding calmodulin-1 with EGTA – biochemical, small-molecule microarray, Cy5-labelled CALM1, profiling panel (AID 1111).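 Further: labelled calmodulin applied in Tris saline Tween buffer holding calcium plus EGTA and DTT.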 Conditions: Cy5-CALM1 binding fluorescence, higher = more signal.
Experiment [5] has the same target. Briefly: small molecules binding Ca-loaded calmodulin-1 – biochemical, small-molecule microarray, Cy5-labelled CALM1, plus calcium, artefact control for SMM control-protein annotation, profiling panel (AID 1112).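 Further: score merges spot fluorescence with signal to noise from triplicate slides.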 As to conditions: Cy5-CALM1 binding fluorescence, higher = more signal.
Experiment [6] is described as follows: probe aWnt5a binding to arrayed compounds – biochemical, biotinylated probe, 635/667 nm fluorescence, primary screen (AID 1113).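 Further: score merges 667 nm fluorescence intensity with signal-to-noise per printed feature.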 As to conditions: small-molecule microarray, higher = more signal.
Experiment [7] is described as follows: probe aShh binding to arrayed compounds – biochemical, biotinylated probe, 635/667 nm fluorescence, primary screen (AID 1114).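 Further: probe is biotin-labelled aShh protein from a stem cell growth factor screen; measures binding of labelled protein to compounds printed on the slide; score merges feature fluorescence at 667 nm with signal-to-noise.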 As to conditions: small-molecule microarray, higher = more signal.
Experiment [8] in a line: probe aNog binding to arrayed compounds – biochemical, biotinylated probe, 635/667 nm fluorescence, primary screen (AID 1115).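 Further: probe is biotinylated aNog protein used at 0.15 µg/mL for 1 h at 4 C; z-score combines 667 nm fluorescence of each spot with its signal to noise.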 Conditions: small-molecule microarray, higher = more signal.
Experiment [9] has as its target Torsin-1A-interacting protein 1 (Homo sapiens) (UniProt Q5JTV8). Kind of experiment: compound microarray binding of lysate hLAP1 – cell lysate, small-molecule microarray, COS7 lysate, 635/667 nm fluorescence, primary screen (AID 1116). Conditions: 635 nm fluorescence, higher = more signal.
In experiment [10] the target is Alpha-bungarotoxin (Bungarus multicinctus) (UniProt P60615). Kind of experiment: compounds binding labelled alpha-BTX control protein – biochemical, small-molecule microarray, Alexa647 label, 635/667 nm fluorescence, artefact control for SMM control protein annotation, profiling panel (AID 1117). Conditions: alpha-BTX-A647 binding fluorescence, higher = more signal.

The next experiment deals with Albumin (Bos taurus) (UniProt P02769). Kind of experiment: compounds binding labelled BSA control protein – biochemical, small-molecule microarray, Alexa647 label, 635/667 nm fluorescence, artefact control for SMM control protein annotation, profiling panel (AID 1118).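 Further: score merges 667 nm emission intensity and signal-to-noise per printed compound spot.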 Conditions: BSA-A647 binding, fluorescence 635 nm, higher = more signal.
Experiment [11] can be described thus: probe aXIP binding to arrayed compounds – biochemical, NeuroSMM set, 635/667 nm fluorescence, primary screen (AID 1119).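 Further: probe is the protein aXip251-270 applied at 1 µg/mL to compound-printed slides; binding of probe to printed compounds measured as 667 nm fluorescence plus signal to noise.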 As to conditions: small-molecule microarray, higher = more signal, called active from +8 up or from −8 down.
Experiment [12] is described as follows: probe aNOTCH3 binding on compound microarray – biochemical, small-molecule microarray, 635/667 nm fluorescence, primary screen (AID 1120).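 Further: probe is a biotin-tagged antibody raised against NOTCH3 rather than NOTCH3 protein; score merges spot fluorescence near 667 nm with spot signal to noise.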 As to conditions: higher = more signal.
The nature of experiment [13]: probe aNOTCH2 binding on compound microarray – biochemical, small-molecule microarray, 635/667 nm fluorescence, primary screen (AID 1121).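 Further: score merges feature fluorescence read at 667 nm with its signal to noise.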 As to conditions: higher = more signal.
The target in experiment [14] is Carbonic anhydrase 2 (Homo sapiens) (UniProt P00918). Briefly: compounds binding carbonic anhydrase 2 – biochemical, small-molecule microarray, Alexa647-labelled CAII, profiling panel (AID 1122). Conditions: CAII-A647 binding fluorescence, higher = more signal.
Experiment [15] can be described thus: COS7 lysate on small-molecule microarray, probe aHis, 635 nm (AID 1123).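 Further: z-score combines 667nm fluorescence intensity with signal-to-noise per printed compound spot.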 As to conditions: COS7 cell lysate, fluorescence, higher = more signal.
The nature of experiment [16]: probe aLAP1 signal on lysate-treated microarray – cell lysate, small-molecule microarray, COS7 lysate, primary screen (AID 1124).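 Further: lysate comes from COS7 cells expressing LAP1 and is applied at 0.3 µg/mL; score merges spot fluorescence near 667 nm with signal-to-noise over triplicate slides.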 Conditions: probe aLAP1, fluorescence, higher = more signal.
The subject of another experiment is Sam68 (KHDRBS1). Briefly: compounds binding KHDRBS1 protein – biochemical, small-molecule microarray, 635 nm fluorescence, primary screen (AID 1125).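 Further: score merges 667 nm channel intensity with signal to noise over triplicate slides.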 Conditions: higher = more signal.
Experiment [17] has as its system Chordin-like protein 2 (CHRDL2). Kind of experiment: compounds binding chordin-like 2 – biochemical, small-molecule microarray, 635 nm fluorescence, primary screen (AID 1126).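 Further: printed compound slides probed with Chrdl2 protein at 4 µg/mL for 1 h at 4 C; score merges 667 nm emission intensity with signal to noise over three replicate slides.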 Conditions: fluorescence 635 nm, higher = more signal.
For experiment [18], the target named is Concanavalin-A (Canavalia ensiformis) (UniProt P02866). Briefly: compounds binding concanavalin A lectin – biochemical, small-molecule microarray, Alexa647 label, 635 nm, artefact control for SMM control protein annotation, primary screen (AID 1127).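 Further: z combines 667 nm emission intensity with signal-to-noise across three replicate slides.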 As to conditions: ConA-A647 binding fluorescence, higher = more signal.
Chain of Concanavalin-A (Canavalia ensiformis) (P02866 whole entry, looked up): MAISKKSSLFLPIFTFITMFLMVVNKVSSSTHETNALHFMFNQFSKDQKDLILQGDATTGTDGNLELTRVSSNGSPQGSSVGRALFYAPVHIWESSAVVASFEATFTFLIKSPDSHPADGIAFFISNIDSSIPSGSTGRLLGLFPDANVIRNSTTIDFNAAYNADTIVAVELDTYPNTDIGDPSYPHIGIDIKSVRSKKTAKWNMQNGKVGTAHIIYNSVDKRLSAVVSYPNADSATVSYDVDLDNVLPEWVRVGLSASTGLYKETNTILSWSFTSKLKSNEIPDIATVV

Chain of Left-right determination factor 2 (Homo sapiens) (O00292 whole entry, looked up): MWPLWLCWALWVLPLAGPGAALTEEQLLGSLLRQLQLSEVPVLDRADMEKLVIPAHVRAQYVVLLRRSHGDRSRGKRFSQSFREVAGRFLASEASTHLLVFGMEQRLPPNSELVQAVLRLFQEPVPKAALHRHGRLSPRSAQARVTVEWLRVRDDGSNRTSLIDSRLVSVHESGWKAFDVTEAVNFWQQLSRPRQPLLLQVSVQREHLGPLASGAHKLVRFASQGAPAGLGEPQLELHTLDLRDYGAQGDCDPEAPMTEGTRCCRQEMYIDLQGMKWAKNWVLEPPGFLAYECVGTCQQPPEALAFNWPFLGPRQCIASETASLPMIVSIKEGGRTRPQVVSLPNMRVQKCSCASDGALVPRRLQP
Chain of Albumin (Bos taurus) (P02769 whole entry, looked up): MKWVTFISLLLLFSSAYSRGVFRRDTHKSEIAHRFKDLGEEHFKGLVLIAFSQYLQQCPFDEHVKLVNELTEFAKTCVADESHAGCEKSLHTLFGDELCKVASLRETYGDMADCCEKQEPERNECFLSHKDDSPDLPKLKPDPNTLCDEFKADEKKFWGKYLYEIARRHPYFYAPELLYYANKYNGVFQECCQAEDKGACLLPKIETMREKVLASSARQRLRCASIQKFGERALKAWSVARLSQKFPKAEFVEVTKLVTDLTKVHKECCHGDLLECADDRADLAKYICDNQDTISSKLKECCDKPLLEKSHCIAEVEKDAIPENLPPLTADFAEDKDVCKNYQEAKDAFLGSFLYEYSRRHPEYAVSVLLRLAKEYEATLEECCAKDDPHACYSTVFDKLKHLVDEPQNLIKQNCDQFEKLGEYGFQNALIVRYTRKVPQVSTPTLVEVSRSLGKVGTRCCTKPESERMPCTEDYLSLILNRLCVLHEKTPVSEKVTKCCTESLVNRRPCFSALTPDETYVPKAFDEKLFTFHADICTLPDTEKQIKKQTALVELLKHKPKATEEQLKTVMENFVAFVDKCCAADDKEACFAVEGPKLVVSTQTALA
Chain of Torsin-1A-interacting protein 1 (Homo sapiens) (Q5JTV8 whole entry, looked up): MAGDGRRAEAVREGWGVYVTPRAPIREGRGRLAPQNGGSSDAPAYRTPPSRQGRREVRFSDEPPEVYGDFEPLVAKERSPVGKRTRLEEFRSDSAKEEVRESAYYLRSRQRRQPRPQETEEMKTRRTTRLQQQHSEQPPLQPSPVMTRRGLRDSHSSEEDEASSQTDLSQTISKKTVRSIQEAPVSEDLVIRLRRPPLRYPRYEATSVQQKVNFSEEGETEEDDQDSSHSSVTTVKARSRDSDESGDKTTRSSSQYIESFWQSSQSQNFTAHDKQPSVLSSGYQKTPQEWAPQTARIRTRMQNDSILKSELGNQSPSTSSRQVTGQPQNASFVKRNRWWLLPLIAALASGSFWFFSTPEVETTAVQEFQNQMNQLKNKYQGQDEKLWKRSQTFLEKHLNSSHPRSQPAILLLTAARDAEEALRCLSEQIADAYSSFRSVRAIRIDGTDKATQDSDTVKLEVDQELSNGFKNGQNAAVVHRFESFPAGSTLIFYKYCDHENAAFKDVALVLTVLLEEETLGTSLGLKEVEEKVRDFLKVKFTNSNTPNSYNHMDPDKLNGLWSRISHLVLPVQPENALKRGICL
Chain of Alpha-bungarotoxin (Bungarus multicinctus) (P60615 whole entry, looked up): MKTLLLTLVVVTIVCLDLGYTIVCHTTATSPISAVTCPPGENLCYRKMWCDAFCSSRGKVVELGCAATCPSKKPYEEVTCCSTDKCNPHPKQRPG

For `CSCC[C@@H]1NC(=O)CC=C[C@@H](C)COC(=O)[C@H](C)COC1=O`, the composite z-score in [1] was -1.63; in [3], 1.71; in [4] it was -2.28; in [5], -3.17; in [6] it was -0.286; in experiment [7], -0.0035. The composite z-score in experiment [8] is -0.321; in [9], 0.443; in experiment [10], -1.96; with Albumin (Bos taurus) it was -0.891; in experiment [12], -0.172; in [13], 0.059. The composite z-score in experiment [14] is -0.682; in experiment [15], -0.808; in experiment [16] it was -0.848; in the experiment on Sam68 (KHDRBS1), 1.02; in experiment [17] it was 1.64; in experiment [18] it was -2.98. The compound further came in with a z-score in experiment [2] of 0.894. In experiment [11], the composite Z-score is 3.62 (inactive).
For the compound `COC(=O)C(C(=O)OC)C1CCCC(=O)C1` (stereo not given), the composite z-score in experiment [1] was 0.549; in experiment [3], 0.576; in [4], -0.385; in experiment [5], -0.645; in experiment [6], -0.104; in [7], -0.107. In addition, the composite z-score is -0.0446 in [8]; 0.526 in experiment [9]; 0.0087 in experiment [10]; -0.0912 with Albumin (Bos taurus); -0.0391 in experiment [12]; -0.0694 in [13]. Further, the composite z-score in experiment [14] is 0.381; in experiment [15], 0.214; in experiment [16], -0.205; in the experiment with Sam68 (KHDRBS1), -0.0924; in [17], 0.414; in experiment [18], 0.468. Further, the z-score in [2] was determined as 0.593. For the same compound, the composite Z-score in experiment [11] is 0.499 (inactive).
Regarding `C=CC[C@@H]1C=CC(ON=C(C)C)[C@@H](CO)O1` (stereo not given in full), the composite z-score is -1.17 in [1]; 0.0335 in experiment [3]; -0.253 in experiment [4]; 0.0283 in experiment [5]; -0.0701 in experiment [6]; -0.2 in experiment [7]. For the same compound, the composite z-score is -0.303 in experiment [8]; -0.275 in [9]; -0.139 in experiment [10]; -0.282 with Albumin (Bos taurus); -0.0288 in experiment [12]; -0.19 in [13]. Besides, the composite z-score in experiment [14] is -0.341; in experiment [15] it was -0.301; in experiment [16] it was -0.178; in the experiment on Sam68 (KHDRBS1) it was -1.11; in [17] it was -0.213; in experiment [18] it was -0.0875. The compound also showed a z-score in [2] of 0.931. In [11], the composite Z-score is 0.112 (inactive).
On to `CC(C)(C)N1C(=O)[C@H]2[C@H]3[C@H](O)[C@H](O)CC(=NOC[C@@H](O)COCc4ccco4)[C@@H]3CC[C@H]2C1=O`, for which the composite z-score in experiment [1] was -0.266; in experiment [3], 0.0349; in [4], -0.235; in experiment [5], 0.314; in [6], -0.0685; in experiment [7] it was -0.16. Moreover, the composite z-score in experiment [8] is -0.0733; in experiment [9], 1.45; in experiment [10], 1.65; in the experiment with Albumin (Bos taurus), 0.617; in [12], -0.0311; in experiment [13], -0.0984. Besides, the composite z-score in [14] is -0.129; in [15] it was 0.0171; in experiment [16], 0.227; in the experiment with Sam68 (KHDRBS1), -0.254; in experiment [17] it was 0.107; in experiment [18], 0.506. This compound also displayed a z-score in experiment [2] of -0.287. Further, the composite Z-score in experiment [11] was 0.103 (inactive).
Consider `C[C@@H]1CC[C@H]2C(=O)O[C@@H](COc3ccc(C(C)(C)C)cc3)CN2[C@H]1c1ccc(Br)cc1`, for which the composite z-score is 0.269 in [1]; 0.193 in [3]; -0.543 in experiment [4]; -0.229 in experiment [5]; -0.0704 in experiment [6]; -0.214 in [7]. Further, the composite z-score in experiment [8] is 0.0762; in [9] it was 0.0021; in experiment [10] it was 0.315; with Albumin (Bos taurus), 0.425; in [12], -0.0663; in experiment [13], -0.164. The composite z-score in [14] is -0.0795; in experiment [15], 1.39; in experiment [16], 0.21; in the experiment with Sam68 (KHDRBS1) it was 0.292; in [17], 0.329; in experiment [18], 0.721. Also, in [2], the z-score is -0.157. Moreover, the composite Z-score in experiment [11] is 0.289 (inactive).
